Assay outcomes: PubChem BioAssay, National Center for Advancing Translational Sciences (NCATS)
A selection: hits, their analogues and other compounds. The true share with any hit is near 4.6%.
TRHR enhancer = TRH receptor (human) allosteric enhancement | P34981 | TRHR cells, fluo-8 calcium fluorescence, EC20 TRH enhancement | enhancement, % at 2 µM | actives 0.66% (n = 360,000) | AID 493056; in the data active = enhancement above about 30%
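Enhancer read-out: after compound pinning and an initial kinetic agonist-mode read, an EC20 of TRH (10 nM final) was injected and fluo-8 calcium signal (Ex 480/Em 530) followed at 1 s/cycle for 100 cycles in TRHR-expressing cells.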
TRHR ag = agonists of human TRH receptor; P34981; actives 0.18% (n = 360,000); activation, % at 2 µM; TRHR cells, calcium flux fluo-8, FDSS agonist mode
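In this calcium-flux screen, cells bearing human TRHR are dye-loaded with fluo-8, baselined for 10 cycles, then exposed to library compounds; positive kinetic calcium responses during the agonist phase mark hits, with TRH as control.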
D1 antagonist = antagonists of human D1 dopamine receptor; P21728; HEK293 TREx D1 cells, calcium flux, dopamine EC80; active compounds read low; activity change, negative = inhibition, % at 10 µM; actives 3.2% (n = 360,000); AID 504652; in the data active = activity change below about -30%
Target sequence (P21728 whole entry, looked up): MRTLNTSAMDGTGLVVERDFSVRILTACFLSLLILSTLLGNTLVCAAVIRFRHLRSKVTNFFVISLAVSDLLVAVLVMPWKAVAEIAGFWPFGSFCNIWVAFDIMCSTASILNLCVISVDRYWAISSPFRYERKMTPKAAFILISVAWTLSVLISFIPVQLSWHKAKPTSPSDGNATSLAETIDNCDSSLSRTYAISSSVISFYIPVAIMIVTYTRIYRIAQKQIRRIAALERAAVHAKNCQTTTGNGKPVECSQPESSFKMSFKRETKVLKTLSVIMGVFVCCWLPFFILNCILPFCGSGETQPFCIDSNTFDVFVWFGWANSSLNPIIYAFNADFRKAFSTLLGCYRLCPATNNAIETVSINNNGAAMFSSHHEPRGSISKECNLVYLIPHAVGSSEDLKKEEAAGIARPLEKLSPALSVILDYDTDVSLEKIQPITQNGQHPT
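HEK293 T-REx cells expressing inducible, force-coupled D1 receptor; no-wash Ca dye, 30–90 min RT. Cmpd → 180 s read at 1 Hz → EC80 DA → 180 s read.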
D1 ag = activates the human D1 dopamine receptor | P21728 | HEK293 T-REx D1 cells, calcium flux, agonist mode | activation, % at 2 µM | actives 1% (n = 360,000) | AID 504660
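Inducible HEK293 T-REx D1 cells, force-coupled to calcium signalling, were plated at 4000 cells/well with tetracycline and held overnight at 30 C. After no-wash calcium dye loading, compound-evoked calcium rise over 180 s flagged agonists.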
D1 potentiator = enhances dopamine response at the human D1 receptor; HEK293 TREx D1 cells, calcium flux, dopamine EC20 potentiation; AID 504651; potentiation, % at 10 µM; P21728; actives 0.036% (n = 360,000); in the data active = potentiation above about 30%
Of the large screens only hits and unclear results are named; the others gave an inactive call; ! = not active in a repeat. Rule as the data show it, unless noted: active = activation above about 30%; inactive = the rest.

CN1CCC(N(C)C(=O)COc2ccccc2-c2ccccc2)CC1	none
O=C(CN(c1ccccc1)S(=O)(=O)c1ccc(F)cc1)NCc1cccs1	none
COc1cc(/C=C/CO)cc(OC)c1OC/C=C(\C)CCC=C(C)C	none
O=C(Cn1cnc2c(nnn2Cc2ccc(F)cc2)c1=O)OCc1ccccc1	none
COc1ccccc1N1CCN(C(=O)c2cccc(NC3=NC4CS(=O)(=O)CC4S3)c2)CC1 (stereo unspecified)	none
FC(F)(F)c1cccc(Nc2c3c(nc4ccc(Cl)cc24)CCC3)c1	D1 antagonist -32
O=C(COC(=O)CNC(=O)c1cccc([N+](=O)[O-])c1)Nc1nc2ccccc2s1	none
COc1ccc(C)cc1Nc1n[n+](-c2ccccc2)c(-c2ccc(N(C)C)cc2)s1	D1 antagonist -57
CC1c2cc3c(cc2CCN1C(=O)c1ccc(Br)cc1)OCCCO3 (stereo unspecified)	D1 antagonist -47
CCCCCn1c(=O)[nH]c2cc(C(=O)NCc3ccccc3)ccc2c1=O	none
C[C@@H](NC(=O)c1nc[nH]c1C(=O)NCC(=O)OCc1ccccc1)c1ccccc1	TRHR enhancer 30.1
CCCN(CCC)c1nc(N)nc(-c2cc(Cl)ccc2OC)n1	D1 antagonist -75
CCOc1cc(/C=C(\C#N)C(N)=O)ccc1OS(=O)(=O)c1ccccc1	none
O=C(NCCN1CCN(c2ccccc2)CC1)Nc1ccccc1Br	D1 antagonist -32.7!
CCc1cccc(NC(=O)CN2CCCN(Cc3cccc(C)c3)S2(=O)=O)c1	none
Cc1nc(NC(=O)C2CC2)sc1C(=O)Nc1ccccc1	D1 antagonist -38
COc1ccc(-n2ncc3c(NCCCn4ccnc4)ncnc32)cc1	none
CCOC(=O)c1cnc2c(C#N)cnn2c1N	TRHR enhancer 36
Cc1ccc(S(=O)(=O)N(C)c2ccc(C(=O)Nc3cccnc3)cc2)cc1	none
Fc1ccc(-n2cc(CNCCc3ccncc3)c(-c3ccccc3Cl)n2)cc1	D1 antagonist -31.8
CN(C)CCCNCCCNC(=O)/C=N/O	D1 antagonist -38.3
O=C(Nc1nnc(-c2ccccc2)o1)Nc1ccc(F)cc1F	D1 antagonist -31
COCCNC(=O)[C@H](C)[C@H]1C[C@]1(C)[C@H](NC(=O)OCc1ccccc1)c1ccccc1	none
O=C(NCCN1CCN(Cc2ccccc2)CC1)Nc1cc(Cl)cc(Cl)c1	D1 ag 30.3
c1ccc(Nc2c3c(nc4ccccc24)CCC3)cc1	none (no result: D1 antagonist)
CC1S/C(=N/N=C/c2ccco2)N(Cc2ccccc2)C1=O (stereo unspecified)	D1 antagonist -40
CC(=O)N1CCN(C(=O)CCc2c[nH]c3ccccc23)CC1	D1 antagonist -34
CN(C)c1ccc(/C=C/C(=O)c2ccc3c(c2)OCO3)cc1	TRHR ag 121, D1 ag 455
O=C(Cc1c[nH]c2ccccc12)N1CCN(S(=O)(=O)c2ccc(Cl)cc2)CC1	D1 antagonist -36
CCn1c(NC2CCCCC2)nc2ccccc21	D1 antagonist -34
CC1CN(c2ccc([N+](=O)[O-])nc2)CC(C)O1 (stereo unspecified)	D1 antagonist -35
O=C(CCCN1C(=O)NC2(CCCC2)C1=O)Nc1ccc(F)cc1	D1 antagonist -38.0
Cc1ccccc1CC(=O)NC1CCN(Cc2ccccc2)CC1	none
CN(C)c1ccc(/C=N/NC(=O)c2ccc3c(c2)OCO3)cc1	D1 antagonist -30
O=C(CSc1c2c(nc3ccccc13)CCC2)Nc1ccc(F)cc1F	D1 antagonist -36
O=C(Oc1ccc(-c2ccccc2)cc1)N1CCOCC1	D1 antagonist -32
COc1ccc(OC)c(Nc2ncnc3c2cnn3-c2cccc(Cl)c2)c1	none
CC(=O)Nc1ccc(Nc2nnc(-c3ccc(C)c(S(=O)(=O)NCCO)c3)c3ccccc23)cc1	none
CCN1CCN(c2ccc(NC(=O)c3ccc(Br)o3)cc2)CC1	TRHR enhancer 32.8
COc1ccccc1OCC(=O)Nc1nonc1NC(=O)COc1ccccc1OC	none
c1ccc(-c2nc(N3CCNCC3)nc3ccccc23)cc1	D1 ag 34.1
Cc1cc(Nc2cccc(F)c2)nc(-c2ccccc2O)n1	none
COc1ccc(N2CCN(C(=O)c3c(Cl)cnn3C)CC2)cc1	D1 antagonist -58
Cc1ccc(-c2[nH]ncc2C(=O)c2ccccc2C)c(O)c1	none
CCN1CCN(C(c2ccc(OC)cc2)c2c(O)cc(C)n(CCOC)c2=O)CC1 (stereo unspecified)	none
CCN(CC(=O)Nc1sc2c(c1C#N)CCC(C)C2)CC(=O)NC1CCS(=O)(=O)C1 (stereo unspecified)	D1 antagonist -59.6
Cc1cc(N2CCCC2)ccc1/C=C1\NC(=S)N(C)C1=O	TRHR ag 64, D1 ag 213
Cc1[nH]cc(Br)c(=O)c1Oc1ncc(C(F)(F)F)cc1Cl	D1 antagonist -35
CCC1CN(C(=O)Nc2cccc3c2CCCC3)c2cc(C)ccc2O1 (stereo unspecified)	D1 antagonist -60
Cc1csc(SCCn2c(N3CCN(c4ccccc4)CC3)nc3c2c(=O)[nH]c(=O)n3C)n1	D1 antagonist -64
O=C(NC(=S)Nc1ccc(Oc2ccc(Cl)cc2)cc1)c1ccccc1	none
O=C(CSc1ncn[nH]1)Nc1ccccc1C(=O)O	none
O=C(COC(=O)CCC(=O)c1ccc(Cl)cc1)NCc1ccco1	none
CNC(=S)N/N=C(\C)c1ccc(Cl)c(Cl)c1	none
NC(=O)c1ccsc1NC(=O)COC(=O)c1ccncc1	none
O=C(Nc1cccc(F)c1)Nc1cccc(Cl)c1	D1 antagonist -53
CCc1ccc(CN2CCC(C(=O)Nc3ccc(Oc4ccccc4)nc3)CC2)o1	D1 ag 37
O=C(COc1ccc(Br)cc1)N1CCCCCC1	none
Cc1ccc(NC(=O)c2cc(S(=O)(=O)N3CCCc4ccccc43)ccc2F)cc1F	D1 antagonist -31
NC(=O)c1c(NC(=O)C2COc3ccccc3O2)sc2c1CCN(Cc1ccccc1)C2 (stereo unspecified)	TRHR ag 38, D1 ag 105
O=C(COC(=O)c1ccc(S(=O)(=O)N2CCCC2)cc1)Nc1cccnc1Cl	none
CSc1nnc(-c2sccc2-n2cccc2)o1	none
COc1ccc(NC(=O)Nc2ccc(C(C)C)cc2)cc1	D1 antagonist -37
Cn1nc(C(F)(F)F)c(-c2ccc(Br)cc2)c1NC(=O)Nc1ccc(F)cc1F	D1 antagonist -34
NC(=O)c1ccc(N2CCN(c3ccccc3F)CC2)c([N+](=O)[O-])c1	none
C[C@H]1C=C(C(=O)N2CCOCC2)O[C@@H](OCc2ccc(CO)cc2)C1	none
CN(c1ccccc1)S(=O)(=O)c1cccc(NC(=O)c2cc(=O)c3ccccc3o2)c1	D1 antagonist -34
Cc1ccc(/C=N/NC(=O)c2nnn(-c3nonc3N)c2-c2ccc3c(c2)OCO3)s1	D1 ag 49, D1 potentiator 36
S=C(Nc1nc2c(s1)CCCC2)NC1CC1	none
CCOC(=O)C1CCCN(S(=O)(=O)c2cccs2)C1 (stereo unspecified)	none
CCN(CC)C(=O)C[n+]1cccc(C(N)=O)c1	D1 antagonist -31
